Screening data (PubChem)
CYP2C19 inhib: blocks human cytochrome P450 2C19 | inhibition, % at 5 µM | 21% of 96,000 active | AID 778 | CYP2C19 Supersomes, luciferin-H EGE luminescence, 30 min | P33261;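 active means CYP2C19 inhibition above a set limit at 5 µM in the primary screen, cut at about 50% in these data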;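 further: plate controls were negative control wells for no effect and 2.5 mM tranylcypromine positive control for full effect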
EphB4 antag: EphB4-ephrin-B2 interaction antagonism; AID 720; 0.15% of 97,000 active; P54760; inhibition, % at 7 µM; EphB4 LBD / TNYL-RAW-Alexa532 peptide, fluorescence polarization;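 active means inhibition above the screen-wide mean inhibition plus 3 SD, cut at about 15% in these data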;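 further: 0% = DMSO wells and 100% = excess unlabeled TNYL-RAW peptide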
CYP2C9 activ: CYP2C9 (human) activation; activation factor at 5 µM; recombinant CYP2C9, luciferin-H conversion, luminescence; hits give high values; factor 1 = untreated enzyme, 0 = blocked; P11712; 1.4% of 96,000 active;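 active means activation factor of 2 or more for CYP2C9 at a 5 µM dose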;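 further: 0 = sulfaphenazole-blocked wells and 1 = vehicle-only wells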
Target sequence (P11712 whole entry, looked up): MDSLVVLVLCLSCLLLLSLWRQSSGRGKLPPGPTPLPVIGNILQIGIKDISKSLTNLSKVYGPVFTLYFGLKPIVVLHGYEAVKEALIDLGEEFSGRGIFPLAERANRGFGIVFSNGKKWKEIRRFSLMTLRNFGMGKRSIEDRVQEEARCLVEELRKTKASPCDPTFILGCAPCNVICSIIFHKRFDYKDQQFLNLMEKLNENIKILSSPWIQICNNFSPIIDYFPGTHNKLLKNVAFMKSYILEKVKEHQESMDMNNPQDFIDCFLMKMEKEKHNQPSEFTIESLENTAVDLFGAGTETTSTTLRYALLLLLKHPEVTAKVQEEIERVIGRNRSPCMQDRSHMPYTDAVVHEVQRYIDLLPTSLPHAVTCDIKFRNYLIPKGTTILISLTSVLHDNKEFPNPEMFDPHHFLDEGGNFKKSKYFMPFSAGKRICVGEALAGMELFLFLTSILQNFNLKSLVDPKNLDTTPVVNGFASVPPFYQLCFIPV
CYP2C19 activ: activators of human cytochrome P450 2C19; P33261; recombinant CYP2C19, luciferin-H EGE luminescence; hits give high values; 0 = fully inhibited enzyme, 1 = untreated enzyme; activation factor at 5 µM; 96,000 tested, under 10 active;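 active means activation factor of at least 2 at 5 µM in the primary screen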;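 further: 0 = wells with 2.5 mM tranylcypromine and 1 = vehicle-only wells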
CYP2C9 inhib: blocks human cytochrome P450 2C9 | P11712 | CYP2C9 Supersomes, luciferin-H conversion, luminescence | inhibition, % at 5 µM | 20% of 96,000 active | AID 777;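 active means blocking of liver enzyme CYP2C9 beyond about 50% at 5 µM, limit read from the data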
* = called active by the depositor; nt = not tested or not shown. This is a sample that favours compounds with a hit; in the whole collection about 27% have one here.

SMILES	CYP2C19 inhib	EphB4 antag	CYP2C9 activ	CYP2C19 activ	CYP2C9 inhib
CCCOC(=O)c1ccc(-c2c(C)noc2-c2ccc(OC)cc2O)o1	80.8*	2.8	0.1	0.2	92.4*
COc1ccc(N=CC2=C(Nc3ccc(OC)cc3)c3c(C)nn(-c4ccccn4)c3CC2)cc1	nt	24.5*	nt	nt	nt
CCOC(=O)C1CCCN(C(=O)CC(C)c2ccccc2)C1 (stereo not drawn)	79.0*	-4.3	0.2	0.2	84.4*
CCOC(=O)c1ccc(NC(=O)CN(c2ccc(C)cc2)S(=O)(=O)c2c(C)nn(C)c2C)cc1	25.5	1.1	0.8	0.7	22.0
CCOC(=O)C1CCCN(CC(=O)Nc2c(C(=O)OC)[nH]c3ccccc23)C1 (stereo not drawn)	27.0	4.4	0.9	0.7	11.5
COc1ccc(SCc2noc(C(=O)NC(C)C)c2C(=O)O)cc1	14.2	4.2	0.5	0.9	48.9
CCOc1ccc(Br)cc1/C=N/NC(=O)c1ccncc1	90.7*	0.0	0.2	0.1	83.0*
Cc1nn2c(C)c(C(=O)Nc3ccccc3)cnc2c1C#N	2.2	-6.4	0.8	1	17.6
Cc1nc(-c2cccc(S(=O)(=O)N3CC(C)OC(C)C3)c2)cs1 (stereo not drawn)	77.1*	-4.4	0.8	0.2	20.5
Cc1cc(=O)oc2cc(OCC(=O)N3CCCc4ccccc43)ccc12	44.0	5.0	0.2	0.6	75.4*
COc1ccc(NC(=O)OC(CN2CCCCC2)C(F)(F)F)cc1 (stereo not drawn)	48.2	11.3	0.4	0.5	63.5*
COc1ccc2cc(C3(C)NC(=O)N(CC(=O)NCCC4=CCCCC4)C3=O)ccc2c1 (stereo not drawn)	11.9	15.2	0.7	0.9	30.8
CCOC(=O)c1[nH]c(C)c(/C(O)=C2\C(=O)C(=O)N(CCN(C)C)C2c2cccc(OC)c2OC)c1C (stereo not drawn)	-18.2	-7.8	1.1	1.2	-11.7
NC(=O)C1CCN(C(=O)CSc2nc3ccccc3[nH]2)CC1	3.6	1.2	0.9	1	7.2
Cc1ccc(C(=O)COc2nc(C)cc(C)c2C#N)cc1	40.5	2.2	0.8	0.6	17.0
O=C1c2ccccc2C(Nc2ccc(S(=O)(=O)N3CCOCC3)cc2)N1Cc1ccco1 (stereo not drawn)	19.3	6.4	0.4	0.8	59.8*
Cc1cccc(-c2n[nH]c([N+](=O)[O-])n2)c1	-7.1	-3.3	1	1.1	3.1
O=C(NCc1cccnc1)C1c2ccccc2C(=O)N1Cc1ccccc1 (stereo not drawn)	63.2*	-3.9	0.8	0.4	22.5
CCOC(=O)Cn1nnnc1CN(Cc1ccccc1)Cc1cc2cc(CC)ccc2[nH]c1=O	48.2	nt	0.4	0.5	62.5*
CC(OC(=O)CCCOc1ccccc1)C(=O)NC(N)=O (stereo not drawn)	36.5	5.8	0.8	0.6	18.9
COc1ccc(N=C2NC(=O)S/C2=C\c2ccc(N(C)C)cc2)cc1	15.3	9.5	0.1	0.8	94.5*
COc1ccc(-c2ccc(/C=C3\C(=O)N(c4ccccc4)N=C3c3ccccc3)o2)c([N+](=O)[O-])c1	55.9*	-1.7	0.3	0.4	70.7*
Cc1nc(-c2ccccn2)sc1C(=O)Nc1ccc(F)cc1F	1.9	-12.9	1.7	1	-73.9
COC(=O)COc1cc(Br)c(/C=C2/SC(=O)N(CC(=O)N3CCCC3)C2=O)cc1OC	-4.5	-0.4	1.3	1	-29.1
Cc1cc(C)c2c(N)c(S(=O)c3ccc(C(C)(C)C)cc3)sc2n1 (stereo not drawn)	60.6*	0.5	0.5	0.4	47.4
SMILES	CYP2C19 inhib	EphB4 antag	CYP2C9 activ	CYP2C19 activ	CYP2C9 inhib
N#Cc1nc(-c2cccs2)oc1NCCc1ccccc1	25.7	0.5	0.3	0.7	67.8*
CC1CCN(C(=O)Cn2cc(C(=O)C3CC3)c3ccccc32)CC1	nt	-4.2	nt	nt	nt
COc1ccc(C2CC(c3ccccc3)n3nc(NC(=O)c4cccs4)nc3N2)cc1 (stereo not drawn)	18.2	-3.7	0.5	0.8	53.4*
CCOc1ccc(C(=O)N2CCN=C2SC)cc1OCC	-4.5	1.3	1.2	1	-20.3
O=C(COC(=O)c1cccc(S(=O)(=O)N2CCN(c3ccccc3)CC2)c1)NCc1ccco1	77.9*	-2.5	0.6	0.2	44.0
CCC(C)[C@H](N)c1nnc(SCc2cccc(F)c2)o1 (stereo partly drawn)	61.5*	4.7	1.1	0.4	-6.2
CCC(C(=O)NCc1ccccc1OC)n1nc(C)n2c(cc3occc32)c1=O (stereo not drawn)	55.9*	0.6	0.4	0.4	62.8*
O=[N+]([O-])c1ccc(Cl)c(/C=N/N2CCN(c3ccccc3)CC2)c1	17.0	1.0	2.9*	0.8	-193.9
O=C(NCC(c1cccnc1)N1CCN(c2ccc(F)cc2)CC1)C1CCCCC1 (stereo not drawn)	35.8	3.1	0.8	0.6	21.5
CCC(=O)N1CCN(c2ccccc2NC(=O)c2cccc(C)c2)CC1	76.9*	-4.3	0.3	0.2	71.2*
CC(c1ccccc1)C1CC(=O)N(Cc2ccco2)C1=O (stereo not drawn)	90.7*	2.4	0.7	0.1	34.2
O=C(N/N=C/c1ccc(Cl)cc1)c1sccc1OCc1ccc(F)cc1	4.4	-1.2	0.5	1	48.1
CC1CC(O)(Cc2ccccc2)C(C)CN1C (stereo not drawn)	-3.4	-0.9	1.1	1	-14.2
O=C(c1c[nH]c(C(=O)C(Cl)(Cl)Cl)c1)c1ccccc1Cl	40.9	-3.1	0.3	0.6	72.5*
COc1ccc(/C=C(/NC(=O)c2ccccc2)C(=O)N/N=C/c2cccs2)cc1OC	28.8	6.3	1	0.7	3.1
COc1ccc(CN2CCCC2C(=O)Nc2ccc(OC)c(OC)c2)cc1OC (stereo not drawn)	54.0*	-3.5	0.5	0.5	49.9
O=C(Nc1ccccc1)O/N=C/c1ccncc1	69.8*	5.2	0.4	0.3	59.7*
Cc1cccc(CC2CC(=O)N(c3ccccc3)C2=O)c1 (stereo not drawn)	88.4*	-0.1	0.8	0.1	23.4
O=C(CN(C(=O)Cn1nnc(-c2ccc(F)cc2)n1)C1CCCC1)NC1CCCC1	4.8	-6.1	1	1	-1.1
Cc1sc2nc(SCc3nc(-c4cccs4)no3)n(-c3ccccc3)c(=O)c2c1C	19.7	2.9	0.3	0.8	65.9*
Cc1ccc(-c2nn(C)c(=O)c3ccccc23)cc1S(=O)(=O)NCCO	18.7	-4.2	0.9	0.8	12.0
CC1(c2ccccc2)NC(=S)N2C1NC(=S)N2c1ccccc1 (stereo not drawn)	70.0*	4.5	0.7	0.3	33.3
CNC(=O)c1ccc(-c2ccc(OC)cc2)s1	19.5	1.5	0.9	0.8	7.1
CC(=O)Nc1ccc(OC(=O)c2ccco2)cc1	nt	1.3	nt	nt	nt
Nc1nc(SCc2nc(-c3ccccc3)no2)[nH]c(=O)c1-c1ccccc1	73.3*	3.7	0.2	0.3	82.3*
O=C(Nc1ccc2c(c1)CCC2)C1CCCN(c2ncccn2)C1 (stereo not drawn)	23.8	-0.4	0.9	0.8	9.7
